Results: the supplement of paper PMC6522484
± gives the standard deviation of the averaged measurements.

Key:
[1] = tested on: DLD1; assay: cell viability (CellTiter-Glo) relative to plate median (fraction of plate median); higher = more viable cells; conditions: 5 µM; treatment time 24 h; reporter: 7TFP
Summary of the method: (§1)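 Two independent replicates were averaged for each reported value. Library compounds were applied at a final 5 µM for 24 h to colorectal cancer cell lines stably expressing lentiviral TCF/Wnt firefly luciferase reporters. Firefly luciferase or CellTiterGlo luminescence from each well was normalised to the plate median.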

[2] = tested on: HCT116; assay: as above; conditions: 5 µM; treatment time 24 h; reporter: TCF4/Wnt
Summary of the method: as §1

[3] = tested on: SW480; assay: as above; conditions: 5 µM; treatment time 24 h; reporter: 7TFP
Summary of the method: as §1

[4] = tested on: DLD1; assay: TCF/Wnt firefly luciferase reporter signal relative to plate median (fraction of plate median); higher = higher Wnt reporter signal; conditions: 5 µM; treatment time 24 h; reporter: 7TFP
Summary of the method: as §1

[5] = tested on: SW480; assay: as above; conditions: 5 µM; treatment time 24 h; reporter: 7TFP
Summary of the method: as §1

Row | SMILES | cell viability [1] | cell viability [2] | cell viability [3] | TCF/Wnt firefly luciferase reporter signal [4] | TCF/Wnt firefly luciferase reporter signal [5]
1 | Cc1c(Nc2ncccc2C(=O)O)cccc1C(F)(F)F | 0.977 ± 0.016 | 1.1 ± 0.11 | 1.04 ± 0.042 | 1.11 ± 0.057 | 0.948 ± 0.14
2 | COc1cc(OC)c2c(=O)c(O)c(-c3ccc(OC)c(OC)c3)oc2c1 | 0.981 ± 0.055 | 1 ± 0.024 | 1.01 ± 0.021 | 0.899 ± 0.1 | 0.887 ± 0.17
3 | CN1CCC[C@@H]1Cc1c[nH]c2ccc(CCS(=O)(=O)c3ccccc3)cc12 | 0.943 ± 0.028 | 1.05 ± 0.12 | 0.956 ± 0.023 | 0.945 ± 0.18 | 1.04 ± 0.063
4 | OC[C@H]1O[C@@H](O[C@@H]2[C@@H](CO)OC(O)(CO)[C@H]2O)[C@H](O)[C@@H](O)[C@H]1O (mixture of isomers) | 0.999 ± 0.0014 | 0.99 ± 0.028 | 0.984 ± 0.0028 | 1.07 ± 0.18 | 1.02 ± 0.034
5 | C=C(C)[C@@H]1C[C@H](O)[C@]2(C(=O)O[C@@H]3O[C@H](CO[C@@H]4O[C@H](CO)[C@@H](O[C@@H]5O[C@@H](C)[C@H](O)[C@@H](O)[C@H]5O)[C@H](O)[C@H]4O)[C@@H](O)[C@H](O)[C@H]3O)CC[C@]3(C)[C@H](C[C@H]4OC(=O)C[C@@H](O)[C@]5(C)[C@@H]4[C@@]3(C)CC[C@H]5C(=C)C)[C@@H]12 [22alpha-hydroxychiisanoside (4)] | 0.87 ± 0.055 | 0.878 ± 0.06 | 0.937 ± 0.033 | 0.803 ± 0.0042 | 0.951 ± 0.029
6 | CCCCC(=O)N(Cc1ccc(-c2ccccc2-c2nnn[nH]2)cc1)[C@H](C(=O)O)C(C)C | 0.908 ± 0.081 | 0.988 ± 0.17 | 1 ± 0.054 | 0.985 ± 0.078 | 0.919 ± 0.09
7 | O=C(O)c1cc(O)ccc1O | 0.954 ± 0.0099 | 0.999 ± 0.059 | 1.005 ± 0.0071 | 1.04 ± 0.069 | 1.09
8 | Cc1ccccc1OCC(O)CO (stereo not given) | 0.958 ± 0.042 | 0.983 ± 0.0099 | 0.999 ± 0.03 | 1.02 ± 0.15 | 1.04 ± 0.014
9 | Cc1ccc(S(=O)(=O)NC(=O)NN2CC3CCCC3C2)cc1 (stereo not given) | 0.95 ± 0.063 | 0.999 ± 0.044 | 0.974 ± 0.052 | 1.07 ± 0.071 | 0.9645 ± 0.0035
10 | NC1(C(=O)O)CC1 | 0.997 ± 0.061 | 0.9665 ± 0.0021 | 0.9795 ± 0.0064 | 0.885 ± 0.045 | 0.919 ± 0.059
11 | O=C(O)CCC(=O)c1ccc(-c2ccccc2)cc1 | 1.04 ± 0.073 | 0.947 ± 0.12 | 0.962 ± 0.018 | 1 ± 0.095 | 1.04
12 | COc1ccc(-c2oc3ccccc3c(=O)c2O)cc1OC | 0.969 ± 0.087 | 0.912 ± 0.024 | 1.05 | 0.923 ± 0.0099 | 1.18 ± 0.028
13 | OC(c1cc(C(F)(F)F)nc2c(C(F)(F)F)cccc12)C1CCCCN1 (stereo not given) | 0.953 ± 0.033 | 1.005 ± 0.0071 | 1.02 ± 0.051 | 1.18 ± 0.028 | 1.11 ± 0.057
14 | CCC(C)C(=O)OC1[C@@H]2CC3=C4CC(=O)O[C@@H](c5ccoc5)[C@]4(C)CCC3[C@@](C)(C2=O)[C@@H](CC(=O)OC)C1(C)C (stereo not given in full) | 1.085 ± 0.0071 | 1.19 ± 0.092 | 1.18 ± 0.092 | 1.15 ± 0.15 | 0.938 ± 0.088
15 | CCCc1nc(C)c2c(O)nc(-c3cc(S(=O)(=O)N4CCN(CC)CC4)ccc3OCC)nn12 | 0.948 ± 0.022 | 1.02 ± 0.061 | 0.9505 ± 0.005 | 1.05 ± 0.021 | 1.07 ± 0.042
16 | CCCCC(=O)Oc1ccccc1C(=O)O | 0.984 ± 0.013 | 0.98 ± 0.042 | 0.988 ± 0.018 | 1 ± 0.052 | 1 ± 0.2
17 | C[C@H](N)CO | 0.911 ± 0.034 | 0.902 ± 0.047 | 0.93 ± 0.035 | 0.908 ± 0.058 | 1.12 ± 0.092
18 | CCCCC(=O)O[C@]1(C(=O)CO)CC[C@H]2[C@@H]3CCC4=CC(=O)CC[C@]4(C)[C@H]3[C@@H](O)C[C@@]21C | 0.981 ± 0.084 | 1.02 ± 0.11 | 0.96 ± 0.013 | 1.02 ± 0.11 | 0.997 ± 0.061
19 | O=c1cc(-c2cc(O)c(O)c(O)c2)oc2cc(O)cc(O)c12 | 1.02 ± 0.014 | 1.06 ± 0.057 | 0.943 ± 0.031 | 1 ± 0.057 | 0.952 ± 0.059
20 | C[N+](C)(C)CC(=O)O | 0.9965 ± 0.005 | 0.98 ± 0.042 | 0.926 ± 0.036 | 0.906 ± 0.1 | 0.9215 ± 0.0064
21 | CCCCNC(=O)NS(=O)(=O)c1ccc(C)cc1 | 0.85 ± 0.14 | 0.982 ± 0.054 | 0.987 ± 0.033 | 0.931 ± 0.097 | 1.005 ± 0.0071
22 | NCCCC(=O)O [gamma-AMINOBUTYRIC ACID] | 1.02 ± 0.046 | 1.02 ± 0.11 | 1.04 ± 0.05 | 1.06 ± 0.093 | 0.89 ± 0.24
23 | Oc1cc(O)c2c(c1)O[C@H](c1ccc(O)c(O)c1)[C@@H](O)C2 | 1.03 ± 0.014 | 1.03 ± 0.076 | 1.04 ± 0.042 | 1.08 ± 0.014 | 1.15 ± 0.035
24 | C=C(C)[C@@H]1CC[C@]2(C(=O)O)CC[C@]3(C)[C@H](CC[C@@H]4[C@@]5(C)CC[C@H](O)C(C)(C)[C@@H]5CC[C@]43C)[C@@H]12 | 1.03 ± 0.021 | 1.09 | 1.005 ± 0.0071 | 1.055 ± 0.0071 | 1.01 ± 0.014
25 | Clc1ccc(COC(Cn2ccnc2)c2ccc(Cl)cc2Cl)c(Cl)c1 (stereo not given) | 0.964 ± 0.042 | 1.01 ± 0.014 | 0.973 ± 0.0099 | 1.04 ± 0.11 | 1.04 ± 0.12
26 | CNCCCC12CCC(c3ccccc31)c1ccccc12 | 1.07 ± 0.085 | 1.085 ± 0.0071 | 1.07 ± 0.071 | 1.04 ± 0.035 | 1.1 ± 0.042
27 | NCCOB(c1ccccc1)c1ccccc1 | 0.968 ± 0.037 | 0.933 ± 0.042 | 0.96 ± 0.0071 | 1.135 ± 0.0071 | 1.04
28 | Cc1cccc2c3c(ccc12)C1=C(C(=O)C3=O)[C@@H](C)CO1 | 0.936 ± 0.1 | 0.825 ± 0.011 | 1.03 ± 0.014 | 0.955 ± 0.15 | 1.08 ± 0.15
29 | CCC(=O)C(CC)C(O)C(C)CC(C)C1OC(=O)CC2(O)CC=C(C)C(O2)/C(C)=C/CCCC(OC2CC(OC(N)=O)C(O)C(C)O2)/C=C\C(C)C(O)C1C (stereo not given) | 1.08 ± 0.16 | 1 | 0.99 ± 0.015 | 0.87 ± 0.067 | 0.974 ± 0.025
30 | CCCCc1oc2ccccc2c1C(=O)c1cc(I)c(OCCN(CC)CC)c(I)c1 | 1.02 ± 0.089 | 1.02 ± 0.036 | 0.964 ± 0.019 | 1.02 ± 0.029 | 1.04 ± 0.1
